Results as given in PubChem BioAssay (NCI).
Compounds without any hit were thinned out: in the full panel of roughly 79,000, 15% have a hit. Activity calls are given as the source filed them. Cut-off read from the data, not from the text of the source: active = growth inhibition above about 70%; inactive = the rest.

Columns and labels:
[1] = NCI Yeast Anticancer Drug Screen. Data for the rad50 strain (AID 155);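 note: 0% = growth of vehicle-only cultures of the same strain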; conditions: S. cerevisiae rad50 strain growth inhibition; at 50.0 µM; stronger effect = higher value
Summary of the method: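 Relative growth inhibition (compound vs vehicle) was measured in yeast with a defined repair-gene alteration.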

[2] = NCI Yeast Anticancer Drug Screen. Data for the mec2-1 strain (AID 157); conditions: S. cerevisiae mec2-1 strain, at 50.0 µM, stronger effect = higher value
Summary of the method: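 Compounds were applied to mec2-1 yeast cells. Their growth was then compared with that of vehicle-treated cultures to give growth inhibition.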

[3] = NCI Yeast Anticancer Drug Screen. Data for the sgs1 mgt1 strain (AID 161);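 note: 0% = growth of cultures given vehicle only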; conditions: S. cerevisiae sgs1 mgt1 strain, at 50.0 µM, stronger effect = higher value
Summary of the method: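 Growth of a repair-deficient yeast mutant was monitored after compound treatment and expressed as inhibition relative to vehicle-treated cultures.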

[4] = NCI Yeast Anticancer Drug Screen. Data for the cln2 rad14 strain (AID 165);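 note: 0% = growth equal to vehicle treated cultures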; conditions: S. cerevisiae cln2 rad14 strain, at 50.0 µM, stronger effect = higher value
Summary of the method: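 Strain: cln2 rad14 yeast, altered in cell cycle control and DNA damage repair. Read-out: growth inhibition vs vehicle.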

[5] = NCI Yeast Anticancer Drug Screen. Data for the bub3 strain (AID 167); conditions: S. cerevisiae bub3 mutant strain, at 50.0 µM, stronger effect = higher value
Summary of the method: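 Screening used yeast with an engineered genetic alteration affecting cell cycle control. Compound-exposed cultures were compared with vehicle cultures, and reduced growth was taken as inhibition.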

[6] = NCI Yeast Anticancer Drug Screen. Data for the mlh1 rad18 strain (AID 175); conditions: S. cerevisiae mlh1 rad18 strain growth inhibition; at 50.0 µM; stronger effect = higher value
Summary of the method: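 A repair-deficient yeast strain is exposed to test compound, and growth is scored relative to vehicle-treated controls.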

Measured: growth inhibition

Nc1nnc2nc(CC(=O)c3ccc4ccccc4c3)c(=O)[nH]n12
inactive: [1] -1.85% | [2] 10.9% | [3] -0.1% | [4] -21.2% | [5] -4.15% | [6] 2.05%

CCNC(=S)Nc1ccc(OCC)cc1
inactive: [1] 14.2% | [2] 24.3% | [3] 31.4% | [4] -18.1% | [5] 33.9% | [6] 16.4%

CCC(=O)OCCN(C)C
inactive: [1] -28% | [2] -50.4% | [3] 0.65% | [4] 10.8% | [5] -19.3% | [6] -8.35%

C/C(=C(/O)c1ccc(Cl)cc1)c1nc2cc(Cl)cc([N+](=O)[O-])c2[nH]c1=O
inactive: [1] 37% | [2] 43.3% | [3] 24.6% | [4] -4.55% | [5] 18.9% | [6] 53.5%

O=C1OCc2nc3c(c(-c4ccccc4C(F)(F)F)c21)C(=O)OC3
inactive: [1] -40.1% | [2] -66.6% | [3] -59.3% | [4] -0.85% | [5] -35.4% | [6] -39%

CC1(C)CC(=O)C2=C(C1)NC1=C(C2)C(=O)CC(C)(C)C1
inactive: [1] -15.4% | [2] -5.7% | [3] -22.4% | [4] 19.9% | [5] 7.6% | [6] 12.8%

OC12c3ccccc3C1(N1CCOCC1)CCCCC21OCCCO1 (stereo not drawn)
inactive: [1] 12.7% | [2] -11.2% | [3] -17.6% | [4] 10.1% | [5] -23.5% | [6] -5.15%

Nc1ccc(F)c(Cl)c1
inactive: [1] 0.85% | [2] -16.4% | [3] 10.7% | [4] -17.9% | [5] -4.25% | [6] 14.7%

O=c1c(-c2ccccc2)c2oc(c1-c1ccccc1)CS(=O)(=O)CCC2
inactive: [1] 21.9% | [2] 20.2% | [3] 16% | [4] 12.3% | [5] 8.15% | [6] -2.35%

CC(C)NNC(=O)c1ccc(N)cc1
inactive: [1] 16.1% | [2] 6.05% | [3] 4.55% | [4] 6.55% | [5] 4.8% | [6] 6.35%

CCOC(=O)/C(C#N)=C(\C)c1ccccc1
inactive: [1] 9.65% | [2] -5.3% | [3] 1.2% | [4] 5.15% | [5] -25.7% | [6] -17.6%

CC(C)(C)c1cc2ccc(C(N)=O)cc2c(=O)[nH]1
inactive: [1] -23.7% | [2] -29.8% | [3] -1.65% | [4] 1.2% | [5] -8.8% | [6] -4.95%

COC(=O)C1C=CN(N(C)C)C2=C1C(=O)c1c(O)cccc1C2=O (stereo not drawn)
active: [1] 86% | [2] 93% | [3] 89.2% | [4] 88.1% | [5] 89.5% | [6] 90.2%

CN(C)c1nc(=NCc2ccncc2)ss1
inactive: [1] -38.2% | [2] 8.45% | [3] 2% | [4] -45.4% | [5] 5.85% | [6] -16.8%

O=C(OCCCCNC1CCCCC1)c1ccc([N+](=O)[O-])cc1
inactive: [1] 9.65% | [2] 3% | [3] -7.05% | [4] -7.3% | [5] -13.6% | [6] 5.25%

O=c1[nH]cc(COCC(F)(F)C(F)(F)C(F)(F)C(F)F)c(=O)[nH]1
inactive: [1] -1.35% | [2] -14.9% | [3] -3.7% | [4] 0.5% | [5] -17.5% | [6] 1.2%

CC1C(O)CCC2C1(C)CCC1C2(C)CCC2(C)C3CC(C)(C)CCC3(C)CCC12C (stereo not drawn)
inactive: [1] -4.9% | [2] -3.3% | [3] 12.4% | [4] -10.1% | [5] 5.75% | [6] -6.75%

Cc1ccc(S(=O)(=O)O/C=C2/CCOC2=O)cc1
inactive: [1] 29.6% | [2] 43.2% | [3] 29.9% | [4] 28.8% | [5] 38.2% | [6] 60.9%

CCOC(=O)c1c(/N=C/c2cc(Br)ccc2O)sc2c1CCCC2
inactive: [1] 11.7% | [2] -7.8% | [3] 0.4% | [4] 12.9% | [5] -1.4% | [6] 10.7%

Nc1ccccc1C(F)(F)F
inactive: [1] 2.45% | [2] 5.65% | [3] 1.2% | [4] 4.1% | [5] 3.3% | [6] 8.25%

CCOC(=O)C1CC1c1c(C)c2cc3[nH]c(cc4nc(cc5nc(cc1[nH]2)C(C)=C5CCC(=O)OC)C(CCC(=O)OC)=C4C)c(C)c3C1CC1C(=O)OCC (stereo not drawn)
inactive: [1] -7.25% | [2] 36.5% | [3] 29.5% | [4] -19.4% | [5] -6.15% | [6] 39.2%

O=C(NCc1ccco1)Nc1ccc(Cl)cc1
inactive: [1] -29.5% | [2] -0.8% | [3] 0.6% | [4] -51.4% | [5] 14.5% | [6] -2.7%

CCCCN(C=O)c1ccccc1
inactive: [1] 3.15% | [2] 9.65% | [3] 2.95% | [4] 7.15% | [5] -8.45% | [6] 27.9%

N#CC(C#N)=CNC(=S)Nc1ccc(S(=O)(=O)Nc2nccs2)cc1
inactive: [1] -24.7% | [2] -35.8% | [3] -13.4% | [4] 4.85% | [5] -3.05% | [6] -3.65%

CC(=O)NC(CSCN(C)c1nc(N(C)C)nc(N(C)C)n1)C(=O)O (stereo not drawn)
inactive: [1] 7.5% | [2] -3.45% | [3] 2.95% | [4] 5.6% | [5] 8.2% | [6] 13.8%

CC12CCC(CC1)C2(C)C
inactive: [1] 5.6% | [2] 0.3% | [3] 0.15% | [4] -4.8% | [5] 4.75% | [6] -1.6%

CCCCCCC(C)C(=O)Nc1ccccc1 (stereo not drawn)
inactive: [1] 16.7% | [2] -11.8% | [3] 10.7% | [4] 2.75% | [5] -2.95% | [6] -17.1%

Nc1nc2sc3ccccc3c(=O)n2n1
inactive: [1] -10.7% | [2] -31.9% | [3] 11.5% | [4] 19.1% | [5] -3.2% | [6] -9.85%

O=C(OCc1ccccc1CN1CCOCC1)c1ccccc1
inactive: [1] 2.55% | [2] 16.4% | [3] 9.5% | [4] -11.9% | [5] -15.8% | [6] 8.3%

C/C(=N/O)C1c2ccccc2Cc2ccccc21
inactive: [1] -11.5% | [2] -11.8% | [3] -24.4% | [4] -12.8% | [5] -1.8% | [6] -22.5%

Cc1cc(N)c2cc(N)ccc2n1
active: [1] 99.6% | [2] 99.5% | [3] 99.4% | [5] 99.2% | [6] 98.2%
inactive: [4] 64.7%

O=C1c2ccccc2CC12Cc1cc3c(cc1C2=O)CCC3 (stereo not drawn)
inactive: [1] 5.05% | [2] -16.9% | [3] -17.2% | [4] 25.5% | [5] 44.4% | [6] 18.9%

CC(C)OCCCNc1ncnc2c1cnn2-c1ccc(Cl)cc1
inactive: [1] 3.55% | [2] -9.15% | [3] 3.55% | [4] -11.8% | [5] -13.6% | [6] -4.9%

c1cnc2ncncc2n1
inactive: [1] -2.6% | [2] 32.4% | [3] -8.55% | [4] 28.8% | [5] 14.4% | [6] 12.5%

O=COC(Cc1ccccc1)c1ccc2c(c1)OCO2 (stereo not drawn)
inactive: [1] 32.2% | [2] -5.2% | [3] 1.6% | [4] -7.2% | [5] 30.6% | [6] -3.05%

c1cc(Nc2ccncc2)ccn1
inactive: [1] 23.6% | [2] -13% | [3] -1.9% | [4] 6.2% | [5] 0.15% | [6] 19.9%

CCCCS(=O)(=O)CCC(N)C(=O)O (stereo not drawn)
inactive: [1] -3.45% | [2] -9.45% | [3] 2.6% | [4] -36.2% | [5] -4.75% | [6] -11.5%

CCCCNC(=S)/N=C/c1c(O)c2ccccc2[nH]c1=O
inactive: [1] -39.7% | [2] -15.2% | [3] -52.9% | [4] -18.9% | [5] 3.9% | [6] -41%
